Hits are enriched below; roughly 1.8% of the tested compounds scored in any of these assays.
HDAC3 inh: human HDAC3 inhibition. inhibition, % at 8.3 µM. recombinant HDAC3, fluorogenic peptide/trypsin coupled, fluorescence. 320,000 tested, 0.15% active; in the data active = inhibition above about 26%, passing the limit was not always enough; inconclusive = no clear call, values can overlap the other calls
Target sequence (O15379 whole entry, looked up): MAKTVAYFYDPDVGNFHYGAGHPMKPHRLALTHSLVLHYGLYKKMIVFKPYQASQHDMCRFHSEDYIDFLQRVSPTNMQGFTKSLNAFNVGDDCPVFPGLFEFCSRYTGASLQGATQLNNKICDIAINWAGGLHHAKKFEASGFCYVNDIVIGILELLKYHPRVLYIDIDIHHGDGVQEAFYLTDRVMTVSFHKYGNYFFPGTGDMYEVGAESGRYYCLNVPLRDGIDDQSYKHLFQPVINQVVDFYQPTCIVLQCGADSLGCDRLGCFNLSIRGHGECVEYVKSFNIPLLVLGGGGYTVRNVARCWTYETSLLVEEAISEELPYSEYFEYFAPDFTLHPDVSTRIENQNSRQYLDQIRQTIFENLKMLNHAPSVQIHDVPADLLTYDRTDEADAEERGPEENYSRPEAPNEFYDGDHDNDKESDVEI
GRK2 aptamer HTS: blocks RNA aptamer binding to human GRK2 | 330,000 tested, 0.59% active | bead flow cytometry, FAM-aptamer displacement from GRK2 | AID 488847 | inhibition of aptamer binding, % at 10 µM | P25098;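 active = inhibition of aptamer binding above 40%, roughly 3 SD of noise, on plates passing a quality check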;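 also: median bead fluorescence of bound FAM aptamer so fluorescent compounds give negative values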
Neddylation inh: inhibitors of human cullin neddylation; TR-FRET cullin neddylation, biochemical; AID 651699; inhibition, % at 25 µM; 360,000 tested, 0.58% active; P61081+Q13564; in the data active = inhibition above about 36%
Cardio protect: modulators protecting cardiomyocytes from myocardial damage | H9c2 cardiomyocytes, H2O2 injury protection, ATPLite, 2 h | protection from H2O2 cell death, % at 20 µM | 360,000 tested, 0.63% active | AID 588492;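 active = compounds giving at least 50% protection of heart cells from peroxide-induced death in the single-dose screen, raw or plate-pattern-corrected value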;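 also: 0% = DMSO wells with peroxide and 100% = DMSO wells without peroxide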
Neddyl inh conf: cullin neddylation inhibition, confirmation. shares compounds with Neddylation inh. TR-FRET cullin neddylation biochemical assay. calls only at 25 µM. 1,800 tested, 13% active; in the data active = inhibition above about 40%;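 also: neddylation substrate is the cullin 1 ring ligase complex with SKP2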
The depositor's hits bear a star; i = inactive; ? = inconclusive; / = not tested or not shown; + = active, no number.

SMILES	HDAC3 inh	GRK2 aptamer HTS	Neddylation inh	Cardio protect	Neddyl inh conf
COc1ccc(-c2csc(NC(=O)c3ccc(OCC(=O)N4CCOCC4)c(OC)c3)n2)cc1OC	10.8	1.0	-39.2	80.7*	/
COc1ccc(CCNC(=O)c2ccc3nc4cc(Cl)ccc4c(=O)n3c2)cc1OC	-16.8	0.0	38.7*	11.8	i
C=CCC[C@@H](Cc1ccc(F)cc1)C(=O)OC[C@@H]1CCCN1C(=O)[C@H](CC=C)CC(=O)N[C@H](CO)Cc1ccccc1	17.7	1.0	-25.5	3.8	/
CCn1c(CNC(=O)c2ccccc2Br)nnc1SCC(=O)Nc1nncs1	-3.1	8.0	7.8	6.7	/
COc1cc(/C(C)=N/Nc2ccc(C(=O)O)cc2)cc(OC)c1OC	2.0	71.0*	-3.4	7.4	/
Cc1ccc(NS(=O)(=O)c2cc(NC(=O)c3ccc4c(c3)NC(=O)CS4)ccc2Cl)c(C)c1	15.5	0.0	48.0*	-0.2	i
Cn1c2ccc(F)cc2c2ncn(CCCN(CCO)CCO)c(=O)c21	-19.6	0.0	37.9*	-2.4	i
N=c1c(C(=O)NCc2ccco2)cc2c(=O)n3ccccc3nc2n1Cc1ccc(Cl)cc1	6.5	0.0	54.7*	19.4	i
CCOc1ccc(C(=O)N/N=C/c2ccc(-c3ccc(S(=O)(=O)Nc4ncccn4)cc3)o2)cc1	-2.6	0.0	57.1*	8.3	+
Cc1ccc2c(c1)COc1c3ccc(C(=O)NC(C)C)cc3nn1-2	-11.6	0.0	51.2*	-4.7	+
N/C(=N\OC(=O)c1csnn1)c1ccc(C(F)(F)F)cc1	?	2.0	4.6	-4.0	/
COC(=O)c1c(NC(=O)c2cccc(N3C(=O)CCC3=O)c2)sc2c1CCN(C(C)=O)C2	-3.4	4.0	-1.9	19.1	/
Cc1ccc2cc3cc(C(=O)NCCCN4CCc5ccccc5C4)oc3nc2c1	-30.2	0.0	57.4*	13.1	+
Cc1ccc2nc3c(cc(C(=O)NCc4ccco4)c(=N)n3Cc3ccco3)c(=O)n2c1	-18.4	10.0	56.1*	9.7	i
COc1ccc(Cc2nc3ccccc3n2CC(=O)N/N=C/c2ccc(C)cc2O)cc1OC	5.1	0.0	23.2	51.9*	/
COc1ccc(CCNC(=O)CC2Nc3cc(C)c(C)cc3NC2=O)cc1OC (stereo unspecified)	-6.1	2.0	40.2*	9.2	i
N#Cc1c(-c2ccc(Cl)cc2)c(-c2ccc(Cl)cc2)nn(CCO)c1=O	/	/	9.8	-0.2	/
COC(=O)c1c(C(=O)OC)c2cc(C(=O)c3ccccc3)ccn2c1Cl	-0.8	5.0	48.4*	34.7	i
COc1ccc(N2CCN(CCCNC(=O)C3(S(=O)(=O)c4ccc(Cl)cc4)CC3)CC2)cc1	-1.1	0.0	-2.0	-0.8	/
CCN(CC)CCNC(=O)c1nn(-c2ccc(C)cc2)c(=O)c2c1c1ccccc1n2C	-2.2	0.0	42.5*	-11.7	i
CCN(CC)CCCNC(=O)c1cc2c(=O)n(C)c3ccccc3c2n1C	-5.5	0.0	41.5*	20.6	i
COc1cccc(-c2nc(-c3ccc(NC(=O)c4cccnc4)cc3)no2)c1	-2.5	0.0	33.8	33.9	/
Cc1cccc(C)c1NC(=O)C(C1CC1)n1c(=O)c(-c2ccco2)nc2ccccc21 (stereo unspecified)	/	/	23.0	/	/
Fc1cccc(Cc2noc(CN3CCCCC3CCc3ccccn3)n2)c1 (stereo unspecified)	-0.7	1.0	0.0	-3.2	/
Cc1ccc(C(=O)CSc2cc(C)[nH]c(=O)n2)cc1	34.3*	1.0	-5.7	-7.9	/
SMILES	HDAC3 inh	GRK2 aptamer HTS	Neddylation inh	Cardio protect	Neddyl inh conf
CCc1cc(Cn2nc(-c3ccccc3)cc2C(=O)NCc2cccs2)on1	12.6	0.0	-25.4	-2.9	/
O=[N+]([O-])c1ccc(NN=C2CC3CCC2C3)c([N+](=O)[O-])c1 (stereo unspecified)	/	/	-34.1	-13.7	/
O=C(Cn1ncc2c([nH]c3ccccc32)c1=O)Nc1ccc(CN2CCCCC2)cc1	-3.7	0.0	-3.8	4.4	/
Cn1nc(-c2ccccc2)nc1-c1ccccc1	-6.3	0.0	-10.3	-5.2	/
CCOc1ccc(NC(=O)CN(C)C(=O)c2ccc(COc3ccccc3)o2)cc1OCC	-7.5	1.0	8.1	2.1	/
Cc1ccc(C(=O)Nc2nnc(-c3ccco3)o2)cc1	-0.8	0.0	5.8	15.9	/
CCCCCN(C(=O)CCC(=O)OCc1cccc(F)c1)c1c(N)n(CCCC)c(=O)[nH]c1=O	-2.8	1.0	-5.0	4.6	/
CC(C)c1c(O)nc(SCc2ccccc2)[nH]c1=O	-0.7	3.0	-5.5	-7.1	/
COc1cccc(NC(=O)c2ccc(C(=O)c3ccccc3)o2)c1	7.6	1.0	-20.7	-7.4	/
CCCCCC1CCC(c2n[nH]c(=S)n2C)CC1 (stereo unspecified)	-0.2	0.0	-2.3	-22.4	/
